Reference: PubChem BioAssay (NCATS)
Records with an inconclusive call do not appear. Entries that show only a call come without a potency. Values without a mark were called inactive. Calls of active or inactive are those of the source. Calls come from the whole dose curve; as a rule, active = well fitted curve in the direction sought with a large enough effect; inconclusive = small, poorly fitted or top-dose-only effect, or another doubt; inactive = no such curve, though single readings can be large; an effect the other way counts as inactive or inconclusive.

Columns and labels:
[1] = qHTS of pediatric cancer cell lines to identify multiple opportunities for drug repurposing: Primary screen for SK-N-MC cells (AID 1347093); note: series mostly up to about 46 µM
Procedure, shortened: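 Metabolically active cells were quantified by ATP-dependent luminescence (CellTiter-Glo, 15 min at room temperature) following 48 h treatment. Cells had been plated at 500-1,000 per well and settled for 5 h beforehand.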

[2] = qHTS of pediatric cancer cell lines to identify multiple opportunities for drug repurposing: Primary screen for BT-37 cells (AID 1347094); note: series mostly up to about 57 µM
Procedure, shortened: (§1)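 Plated cells (500-1,000 per well, growth media) were allowed to settle for 5 hours, treated with compound dilutions for 48 hours, then lysed with CellTiter-Glo for 15 min at room temperature before luminescence reading.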

[3] = qHTS of pediatric cancer cell lines to identify multiple opportunities for drug repurposing: Primary screen for NB-EBc1 cells (AID 1347095)
Procedure, shortened: as §1

[4] = qHTS of pediatric cancer cell lines to identify multiple opportunities for drug repurposing: Primary screen for U-2 OS cells (AID 1347096); note: nearly all actives have a fitted effect of over 50% in size
Procedure, shortened: (§2)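 Cells (500-1,000/well) rested 5 h, then received compounds for 48 h; metabolically active cells were measured by CellTiter-Glo luminescence. Final concentrations spanned up to 46 µM (MIPE, 11-point) or 0.59 nM-46 µM (NPC, 8-point) in primary screens, 11-point in follow-ups.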

[5] = qHTS of pediatric cancer cell lines to identify multiple opportunities for drug repurposing: Primary screen for SK-N-SH cells (AID 1347098);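 note: DMSO served as neutral control and bortezomib at 2.3 µM as positive control; nearly all actives have a fitted effect of over 65% in size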
Procedure, shortened: as §2

[6] = qHTS of pediatric cancer cell lines to identify multiple opportunities for drug repurposing: Primary screen for NB1643 cells (AID 1347099); note: nearly all actives have a fitted effect of over 50% in size; note: potency is the fitted concentration of half-maximal effect
Procedure, shortened: as §1

[7] = qHTS of pediatric cancer cell lines to identify multiple opportunities for drug repurposing: Primary screen for LAN-5 cells (AID 1347100)
Procedure, shortened: as §2

[8] = qHTS of pediatric cancer cell lines to identify multiple opportunities for drug repurposing: Primary screen for BT-12 cells (AID 1347101); note: nearly all actives have a fitted effect of over 25% in size
Procedure, shortened: as §2

[9] = qHTS of pediatric cancer cell lines to identify multiple opportunities for drug repurposing: Primary screen for Saos-2 cells (AID 1347097); note: nearly all actives have a fitted effect of over 40% in size
Procedure, shortened: as §1

In the case of Cc1cc(=O)[nH]c(=S)[nH]1, the Potency [1] is reported as “inactive”, the outcome [2] is reported as “inactive” and the outcome [3] is reported as “inactive”. For the same molecule, the outcome [4] was “inactive”, the outcome [5] was “inactive” and the Potency [6] was “inactive”. The outcome [7] was “inactive” and the outcome [8] was “inactive”.

For CC(C)(C)NCC(O)COc1cccc2c1CCC(=O)N2 (stereo not given), the Potency [1] was “inactive”, the outcome [2] was “inactive” and the outcome [3] was “inactive”. For the same molecule, the outcome [4] was “inactive”, the outcome [9] was “inactive” and the outcome [5] was “inactive”. The Potency [6] was “inactive”, the outcome [7] was “inactive” and the outcome [8] was “inactive”.

For O=c1[nH]cnc2nc[nH]c12, the Potency [1] was “inactive”, the outcome [2] was “inactive” and the outcome [4] was “inactive”. The outcome [9] was “inactive”, the outcome [5] was “inactive” and the Potency [6] was “inactive”. The outcome [7] was “inactive” and the outcome [8] was “inactive”.

For C=CCSCC1Nc2cc(Cl)c(S(N)(=O)=O)cc2S(=O)(=O)N1 (stereo not given), the Potency [1] was “inactive”, the outcome [2] was “inactive” and the outcome [3] was “inactive”. For the same molecule, the outcome [4] was “inactive”, the outcome [9] was “inactive” and the outcome [5] was “inactive”. The Potency [6] was “inactive”, the outcome [7] was “inactive” and the outcome [8] was “inactive”.

In the case of CCN(CC)C(=O)c1cccc(C)c1, the Potency [1] is reported as “inactive”, the outcome [2] is reported as “inactive” and the outcome [3] is reported as “inactive”. The outcome [4] was “inactive”, the outcome [9] was “inactive” and the outcome [5] was “inactive”. For the same molecule, the Potency [6] was “inactive”, the outcome [7] was “inactive” and the outcome [8] was “inactive”.

For CC(=O)OCC(COC(C)=O)OC(C)=O, the Potency [1] was “inactive”, the outcome [2] was “inactive” and the outcome [4] was “inactive”. The outcome [9] was “inactive”, the outcome [5] was “inactive” and the Potency [6] was “inactive”. The outcome [7] was “inactive” and the outcome [8] was “inactive”.

With Cc1ncc(CO)c(CN)c1O the Potency [1] was “inactive”, the outcome [2] was “inactive” and the outcome [4] was “inactive”. For the same molecule, the outcome [9] was “inactive”, the outcome [5] was “inactive” and the Potency [6] was “inactive”. The outcome [7] was “inactive”.

In the case of C/C=C/C(=O)N(CC)c1ccccc1C, the Potency [1] is reported as “inactive”, the outcome [2] is reported as “inactive” and the outcome [4] is reported as “inactive”. The outcome [9] was “inactive”, the outcome [5] was “inactive” and the Potency [6] was “inactive”. For the same molecule, the outcome [7] was “inactive” and the outcome [8] was “inactive”.

In the case of NC(N)=NCCN1CCCCCCC1, the activity change, negative = cytotoxic [1] is reported as -13.5% [at 0.597 µM], the activity change, negative = cytotoxic [2] is reported as 4.17% [at 0.745 µM] and the activity change, negative = cytotoxic [3] is reported as 19.5% [at 0.597 µM]. The activity change, negative = cytotoxic [4] was 9.69% [at 0.597 µM], the activity change, negative = cytotoxic [9] was 2.27% [at 0.597 µM] and the activity change, negative = cytotoxic [5] was -2% [at 0.741 µM]. The activity change, negative = cytotoxic [7] was 4.87% [at 0.597 µM] and the activity change, negative = cytotoxic [8] was 7.77% [at 0.745 µM].

With O=C(Cn1ccnc1[N+](=O)[O-])NCCO the Potency [1] was “inactive”, the outcome [2] was “inactive” and the outcome [3] was “inactive”. The outcome [4] was “inactive”, the outcome [9] was “inactive” and the outcome [5] was “inactive”. The Potency [6] was “inactive”, the outcome [7] was “inactive” and the outcome [8] was “inactive”.

With NC(=O)NC1NC(=O)NC1=O (stereo not given) the Potency [1] was “inactive”, the outcome [2] was “inactive” and the outcome [3] was “inactive”. For the same molecule, the outcome [4] was “inactive”, the outcome [9] was “inactive” and the outcome [5] was “inactive”. The Potency [6] was “inactive”, the outcome [7] was “inactive” and the outcome [8] was “inactive”.

In the case of Cc1cccc(C)c1NC(=O)CC12CCCN1CCC2, the Potency [1] is reported as “inactive”, the outcome [2] is reported as “inactive” and the outcome [3] is reported as “inactive”. For the same molecule, the outcome [4] was “inactive”, the outcome [9] was “inactive” and the outcome [5] was “inactive”. The Potency [6] was “inactive”, the outcome [7] was “inactive” and the outcome [8] was “inactive”.

With O=C1c2ccccc2C(=O)C1c1ccc(Br)cc1 the Potency [1] was “inactive”, the outcome [2] was “inactive” and the outcome [3] was “inactive”. For the same molecule, the outcome [4] was “inactive”, the outcome [9] was “inactive” and the outcome [5] was “inactive”. For the same molecule, the Potency [6] was “inactive”, the outcome [7] was “inactive” and the outcome [8] was “inactive”.

For CCCCCCCCCCC(CO)CCCCCCCC (stereo not given), the Potency [1] was “inactive”, the outcome [2] was “inactive” and the outcome [3] was “inactive”. For the same molecule, the outcome [4] was “inactive”, the outcome [9] was “inactive” and the outcome [5] was “inactive”. The outcome [7] was “inactive” and the outcome [8] was “inactive”.

With COc1nccnc1NS(=O)(=O)c1ccc(N)cc1 the Potency [1] was “inactive”, the outcome [2] was “inactive” and the outcome [3] was “inactive”. The outcome [4] was “inactive”, the outcome [9] was “inactive” and the outcome [5] was “inactive”. The Potency [6] was “inactive”, the outcome [7] was “inactive” and the outcome [8] was “inactive”.

With O=c1[nH]c(=O)c2ccccc2o1 the Potency [1] was “inactive”, the outcome [2] was “inactive” and the outcome [3] was “inactive”. The outcome [4] was “inactive”, the outcome [9] was “inactive” and the outcome [5] was “inactive”. For the same molecule, the Potency [6] was “inactive”, the outcome [7] was “inactive” and the outcome [8] was “inactive”.

For Cn1cc(C(=O)[C@@H]2CCc3nc[nH]c3C2)c2ccccc21, the Potency [1] was “inactive”, the outcome [2] was “inactive” and the outcome [3] was “inactive”. For the same molecule, the outcome [4] was “inactive”, the outcome [9] was “inactive” and the Potency [6] was “inactive”. For the same molecule, the outcome [7] was “inactive”.

In the case of C=CCNC(N)=S, the Potency [1] is reported as “inactive”, the outcome [2] is reported as “inactive” and the outcome [4] is reported as “inactive”. For the same molecule, the outcome [9] was “inactive”, the outcome [5] was “inactive” and the Potency [6] was “inactive”. The outcome [7] was “inactive” and the outcome [8] was “inactive”.

For CC(=O)Nc1cccc(O)c1, the Potency [1] was “inactive”, the outcome [2] was “inactive” and the outcome [3] was “inactive”. The outcome [4] was “inactive”, the outcome [5] was “inactive” and the Potency [6] was “inactive”. The outcome [7] was “inactive” and the outcome [8] was “inactive”.

With Cc1ccsc1C(=CCCN1CCC[C@@H](C(=O)O)C1)c1sccc1C the Potency [1] was “inactive”, the outcome [2] was “inactive” and the outcome [3] was “inactive”. The outcome [4] was “inactive”, the outcome [9] was “inactive” and the outcome [5] was “inactive”. For the same molecule, the Potency [6] was “inactive”, the outcome [7] was “inactive” and the outcome [8] was “inactive”.

For CC(C)C[C@@H](N)C(=O)O, the outcome [2] was “inactive”, the outcome [3] was “inactive” and the outcome [4] was “inactive”. The outcome [9] was “inactive”, the outcome [5] was “inactive” and the Potency [6] was 1 nM (active). The outcome [7] was “inactive” and the outcome [8] was “inactive”.

For Cc1c(C(=O)NCCO)[n+](=O)c2ccccc2n1[O-], the Potency [1] was “inactive”, the outcome [2] was “inactive” and the outcome [3] was “inactive”. For the same molecule, the outcome [4] was “inactive”, the outcome [9] was “inactive” and the outcome [5] was “inactive”. For the same molecule, the outcome [7] was “inactive”.

In the case of CCN(CC)S(=O)(=O)c1ccc(C(=O)O)cc1, the Potency [1] is reported as “inactive”, the outcome [2] is reported as “inactive” and the outcome [3] is reported as “inactive”. The outcome [4] was “inactive”, the outcome [9] was “inactive” and the outcome [5] was “inactive”. The outcome [7] was “inactive” and the outcome [8] was “inactive”.

For C[C@@H]1CCC[C@H](C)N1, the Potency [1] was “inactive”, the outcome [2] was “inactive” and the outcome [3] was “inactive”. For the same molecule, the outcome [4] was “inactive”, the outcome [9] was “inactive” and the outcome [5] was “inactive”. The outcome [7] was “inactive” and the outcome [8] was “inactive”.

For O=C(/C=C/c1ccc(O)c(O)c1)O[C@@H]1C[C@@](OC(=O)/C=C/c2ccc(O)c(O)c2)(C(=O)O)C[C@@H](O)[C@@H]1O, the Potency [1] was “inactive”, the outcome [2] was “inactive” and the outcome [4] was “inactive”. The outcome [9] was “inactive”, the outcome [5] was “inactive” and the Potency [6] was “inactive”. The outcome [7] was “inactive” and the outcome [8] was “inactive”.

With CCOC(N)=O the Potency [1] was “inactive”, the outcome [2] was “inactive” and the outcome [3] was “inactive”. The outcome [4] was “inactive”, the outcome [9] was “inactive” and the outcome [5] was “inactive”. The outcome [7] was “inactive”.

In the case of CCCCCCCC(=O)OCC(COC(=O)CCCCCCC)OC(=O)CCCCCCC, the outcome [2] is reported as “inactive”, the outcome [4] is reported as “inactive” and the outcome [9] is reported as “inactive”. The outcome [5] was “inactive”, the Potency [6] was “inactive” and the outcome [7] was “inactive”. The outcome [8] was “inactive”.

For CC(C)(C)C(=O)OCOC(=O)[C@@H]1N2C(=O)[C@@H](NC(=O)[C@H](N)c3ccccc3)[C@H]2SC1(C)C, the Potency [1] was “inactive”, the outcome [2] was “inactive” and the outcome [3] was “inactive”. For the same molecule, the outcome [4] was “inactive”, the outcome [9] was “inactive” and the outcome [5] was “inactive”. The Potency [6] was “inactive”, the outcome [7] was “inactive” and the outcome [8] was “inactive”.
